Compound activity (PubChem)
In the library only some 4.7% were active in any assay of this set; here they are far more common.
TRHR PAM – TRH receptor (human) allosteric enhancement | actives 0.66% (n = 360,000) | P34981 | TRHR cells, fluo-8 calcium fluorescence, EC20 TRH enhancement | enhancement, % at 2 µM; in the data active means enhancement above about 30%; further: 0% is about no effect
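TRHR-expressing cells loaded with fluo-8 calcium dye were read kinetically (ex 480/em 530) during compound addition, then stimulated with an EC20 of TRH (10 nM final). Enhancement of the Gq-mediated intracellular calcium response was scored.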
D1 ag – agonists of human D1 dopamine receptor. P21728. HEK293 T-REx D1 cells, calcium flux, agonist mode. activation, % at 2 µM. actives 1% (n = 360,000); further: 0% is about no effect
Target sequence (P21728 whole entry, looked up): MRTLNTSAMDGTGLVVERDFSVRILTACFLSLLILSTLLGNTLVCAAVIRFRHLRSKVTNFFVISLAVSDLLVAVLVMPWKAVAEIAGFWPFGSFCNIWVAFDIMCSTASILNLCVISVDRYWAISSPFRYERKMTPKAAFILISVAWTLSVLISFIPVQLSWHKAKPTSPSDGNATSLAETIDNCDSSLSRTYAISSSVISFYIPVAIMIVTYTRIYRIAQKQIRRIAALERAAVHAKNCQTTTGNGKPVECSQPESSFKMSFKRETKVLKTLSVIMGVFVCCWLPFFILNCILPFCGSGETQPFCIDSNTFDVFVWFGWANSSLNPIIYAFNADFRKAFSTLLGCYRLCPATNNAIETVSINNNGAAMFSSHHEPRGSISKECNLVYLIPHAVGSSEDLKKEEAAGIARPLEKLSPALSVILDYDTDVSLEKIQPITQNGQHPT
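Inducible HEK293 T-REx D1 cells, force-coupled to calcium signalling, were plated at 4000 cells/well with tetracycline and held overnight at 30 C. After no-wash calcium dye loading, compound-evoked calcium rise over 180 s flagged agonists.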
TRHR ag – activates the human TRH receptor | actives 0.18% (n = 360,000) | activation, % at 2 µM | P34981 | AID 493084 | TRHR cells, calcium flux fluo-8, FDSS agonist mode; further: 0% is about no effect
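Steps: seed TRHR cells overnight; add fluo-8 no-wash Ca dye, RT 30 min–1.5 h; record 10 s baseline; pin-transfer compounds; monitor fluorescence 1 cycle/s for the agonist window. Calcium increases flag candidate agonists.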
D1 potentiator – enhances dopamine response at the human D1 receptor; P21728; HEK293 TREx D1 cells, calcium flux, dopamine EC20 potentiation; potentiation, % at 10 µM; actives 0.036% (n = 360,000); AID 504651; in the data active means potentiation above about 30%; further: 0% is about no effect
D1 antag – blocks dopamine activation of the human D1 receptor | P21728 | HEK293 TREx D1 cells, calcium flux, dopamine EC80; hits give low values | actives 3.2% (n = 360,000) | activity change, negative = inhibition, % at 10 µM | AID 504652; in the data active means activity change below about -30%; further: on the % scale 0 is the no-effect control and ±100 the full control effect
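Compound effects on dopamine-evoked calcium signalling were measured in tetracycline-induced HEK293 Trex D1 cells. Dopamine at EC80 followed a 180 s compound pre-read, and fluorescence was tracked kinetically for 180 s more.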
Numbers without * were called inactive; nt = no result shown. Unless noted, no stated cut-off is given here; in the data, active means activation above about 30%; inactive means the rest.

SMILES | TRHR PAM | D1 ag | TRHR ag | D1 potentiator | D1 antag
O=C(Nc1ccccc1F)c1ccc(O)c2ncccc12 | -6.5 | 1.6 | 0.2 | -2.2 | -18.8
Cc1c(O)nc(SCC(=O)Nc2nccs2)n(-c2ccccc2F)c1=O | 3.4 | 1.3 | 0.3 | 6.3 | 3.1
COc1ccc(-c2csc(/C(C#N)=C\c3ccc(OC)c([N+](=O)[O-])c3)n2)cc1 | 3.2 | 1.6 | 0.6 | -1.9 | 0.9
CCc1ccc(Cn2nnc(C(=O)Nc3ccc(OC)cc3OC)c2N)cc1 | 7.0 | 33.4* | 5.2 | nt | 13.8
CCN(CC)c1ccc(/C=C2\SC(=O)N(C(C)C)C2=O)o1 | -3.0 | 51.4* | 13.2 | -4.9 | -17.3
COc1ccccc1N1C(=O)C2C(C(=O)c3ccccc3)=NN(c3ccc(C)cc3)C2C1=O (stereo unspecified) | -1.1 | 150.0* | 31.0* | 0.7 | 10.6
COc1ccccc1C(=O)N1CCC(C(=O)c2ccc(F)cc2)CC1 | -1.7 | 0.7 | 0.1 | -4.0 | -31.9*
COc1ccc(N(CC(=O)NC2CCCCC2)C(=O)CCC(=O)Nc2nc(C)cs2)cc1OC | 0.8 | 0.0 | 0.7 | 0.8 | -45.4*
CCOc1ccc(Br)cc1C1C(C(=O)OC)=C(C)NC2=C1C(=O)c1ccccc12 (stereo unspecified) | -5.5 | -1.7 | 0.0 | -2.2 | -4.4
O=[S+]([O-])(c1ccc2c(c1)OCCO2)N1CCN([S+](=O)([O-])c2c(F)cc(Br)cc2F)CC1 | -2.5 | 1.7 | -0.3 | 4.5 | 9.8
Cc1ccc(CNC(=O)C2CCC(CNS(=O)(=O)c3cccc4cccnc34)CC2)cc1 (stereo unspecified) | 1.4 | 8.1 | -0.6 | -4.7 | -0.3
CNC(=O)CSc1nnc(-c2cccc(S(=O)(=O)N3CCOCC3)c2)n1-c1ccc(F)cc1 | -3.0 | 0.8 | 0.5 | -6.8 | -18.5
CCc1nn(C(C)C(=O)N2CCN(c3cccc(C(F)(F)F)c3)CC2)c(=O)c2cc3occc3n12 (stereo unspecified) | -6.8 | 1.2 | -0.4 | -5.1 | 3.7
Cc1ccc(C(=O)NC2(C(F)(F)F)C(=O)Nc3c2c(=O)[nH]c(=O)n3CCc2ccccc2)cc1 (stereo unspecified) | -10.1 | 0.0 | 0.6 | -5.5 | -40.3*
O=C(COC(=O)/C=C/c1ccc(OC(F)F)cc1)NCc1cccs1 | -7.8 | 36.5* | 2.2 | -3.4 | 2.6
Cc1nn(C(=O)c2cccc([N+](=O)[O-])c2C)c(C)c1S(=O)(=O)N1CCOCC1 | -3.8 | 4.0 | 0.4 | -1.9 | -1.3
CC(C)CCNC(=O)CN1C(=O)c2cccnc2Sc2ccccc21 | 1.1 | 0.2 | -0.5 | -4.2 | 6.7
O=C(COc1ccc(Cl)cc1)N1CCN(C(=O)c2cccs2)CC1 | 8.6 | 5.5 | 0.8 | -1.7 | -61.2*
CN(C)CCNc1ncnc2c1cnn2-c1cccc(Cl)c1 | -2.5 | 37.4* | 0.9 | -2.5 | -0.2
Cc1cccc(NC(=O)c2cc(-c3ccc4c(c3)OCCO4)on2)c1 | 2.7 | 34.6* | -0.5 | -1.3 | -65.8*
O=C(Nc1ccccc1Oc1ccccc1)c1cc([N+](=O)[O-])ccc1Cl | 40.7* | 3.4 | -1.4 | -10.2 | -1.0
CCOC(=O)Cn1c(=N)n(Cc2ccc(C(C)(C)C)cc2)c2ccccc21 | 4.5 | 47.5* | 1.6 | -1.4 | 1.1
Cc1cccc2c1-c1sc(C(=O)Nc3ccccc3C(N)=O)cc1CO2 | -5.4 | 0.0 | -0.1 | -4.0 | 8.7
O=C(NCCc1nc2ccccc2n1Cc1ccccc1F)c1ccc(F)cc1 | -9.3 | 9.6 | -0.3 | -4.3 | -35.8*
COc1ccc(NC(=O)C(OC(=O)CNC(=O)c2ccccc2)c2ccccc2)c(C)c1 (stereo unspecified) | 0.3 | 2.2 | -0.2 | 4.3 | -47.6*
SMILES | TRHR PAM | D1 ag | TRHR ag | D1 potentiator | D1 antag
Cc1cc(C(=O)NN=C2CCCCC2)c2ccccc2n1 | 1.6 | 1.1 | -0.1 | -6.0 | -88.7*
COc1ccccc1N1C(=O)C2C(C(=O)c3ccccc3)=NN(c3ccc(Br)cc3)C2C1=O (stereo unspecified) | -0.2 | 35.2* | 19.6 | -2.2 | 4.8
COc1ccc(NC(=O)CSc2nnc(Cc3cccn3C)n2-c2ccc(C)cc2)cc1OC | 2.0 | 0.3 | -0.5 | -3.2 | -39.3*
CCCN1CCC(NCc2cn(C)nc2-c2ccc(Oc3ccccc3)cc2)CC1 | 5.1 | 30.3* | 2.3 | -1.4 | -10.1
CC1CCCN(C(=O)C2CCN(S(=O)(=O)c3cccc4nsnc34)CC2)C1 (stereo unspecified) | -8.0 | 1.2 | -0.2 | -4.0 | -6.4
COC(=O)C1Cc2ccccc2CN1S(=O)(=O)c1ccc(F)cc1 (stereo unspecified) | -5.6 | 0.3 | -0.4 | -3.5 | -36.0*
CCOCCCNCc1ccc(OC)cc1 | 9.4 | 0.2 | 0.4 | -2.9 | 0.2
CCOc1ccc(NS(=O)(=O)c2ccc3[nH]cc(C(=O)N4CCCC4)c(=O)c3c2)cc1 | -1.2 | 1.5 | 0.6 | 0.1 | -2.6
Cc1ccc(-n2nc(C)c3c(C(F)(F)F)cc(-c4cccnc4)nc32)cc1C | -0.2 | -0.1 | 1.1 | 1.0 | -49.9*
O=C(CN1CCN(S(=O)(=O)c2ccc(Cl)cc2)CC1)c1ccc(O)c(O)c1 | -3.7 | 0.3 | -0.3 | -0.9 | 11.5
C=CCc1cc(Cl)ccc1OCCNCCN1CCOCC1 | -2.0 | 11.6 | 2.7 | -6.8 | -87.1*
O=C(O)c1ccc2nc(-c3cc4cccc(O)c4oc3=O)[nH]c2c1 | 8.5 | 1.8 | 0.4 | -3.4 | 21.2
CC(=O)c1cc(C#N)c(SCCC(C)C)nc1C | 11.2 | 7.6 | 0.2 | -0.5 | -40.8*
CCN(CC)C(=O)c1sc(NC(=O)c2nc3ncccn3n2)c(C(=O)OC)c1C | 32.0* | -0.1 | -1.2 | -3.3 | -16.6
O=C(O)c1ccc2c(c1)C(=O)N([C@H](Cc1ccc(C(F)(F)F)cc1)C(=O)O)C2=O | 0.7 | 1.4 | -0.2 | -3.1 | -47.8*
Cc1ccc(NC(=O)CCSc2ccccc2)c(C)c1 | 1.8 | -0.5 | -1.0 | 5.4 | -30.0*
Cc1cc2c(n1-c1ccc(C(=O)NCc3ccc(OC(C)C)cc3)cc1)CCCC2 | -18.5 | 1.4 | -0.6 | 1.4 | -11.7
CNC(=O)c1cnc2sc(N3CCCCCC3)nn2c1=O | -4.4 | 2.0 | -0.6 | -0.1 | -6.0
COc1cc2c(cc1OC)C(COc1ccccc1OC)N(C(=O)C(C)(C)C)CC2 (stereo unspecified) | -2.3 | -1.0 | 0.0 | -6.2 | 1.8
Cn1nc(C(F)(F)F)c(-c2ccc(F)cc2)c1NC(=O)Nc1ccc(F)cc1 | 2.2 | 31.4* | 1.6 | -12.4 | -66.9*
CC(C)(CCl)C(=O)Nc1ccc(OC(F)(F)F)cc1 | -4.6 | 8.7 | -0.1 | -5.0 | -10.6
CCCOc1ccc(C(=O)NNC(=S)NC(=O)CC)cc1 | -20.8 | -0.5 | -0.7 | -21.4 | -71.3*
C/C=C\C=C/C(=O)Nc1cccc(C2=NOC3(C2)C[C@H](C(N)=O)N(C(=O)c2ccc(OC)cc2)C3)c1 (stereo partly specified) | -2.3 | 4.6 | -0.2 | -1.7 | -9.3
CCOCCc1nn2c(=O)cc(COC(=O)c3cccs3)nc2s1 | 9.3 | 10.9 | -0.6 | -5.5 | 17.0
C=CCc1ccccc1OCC(O)CN1CCN(C(=O)OCC)CC1 (stereo unspecified) | 1.2 | 0.1 | -0.9 | 0.3 | 1.2
C/C(=N\NC(=O)c1nnn(-c2nonc2N)c1-c1cccs1)c1ccc(O)cc1 | 9.0 | 5.8 | 0.1 | 3.1 | 1.9
